{"source": "PubChem BioAssay (NCATS)", "note": "Records with an inconclusive call do not appear. The source made the active and inactive calls. Calls follow the shape of the dose curve; as a rule, active = well fitted curve in the direction sought with a large enough effect; inconclusive = small, poorly fitted or top-dose-only effect, or another doubt; inactive = no such curve, though single readings can be large; an effect the other way counts as inactive or inconclusive.", "data": [{"test_system": "Nanoluciferase (engineered Oplophorus gracilirostris luciferase)", "experiment": "Primary Nanoluciferase (NLuc) qHTS assay for identification of artifact compounds. (AID 1845222); also: potency is read from the fitted curve at half-maximal effect;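 as to activity, negative = inhibition: NLuc secreted into diluted conditioned medium of S16 cells; 0% = DMSO and -100% = no enzyme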", "settings": "NLuc-conditioned medium, Nano-Glo luminescence, 5 min; series mostly up to 54.1 µM; activity, negative = inhibition: at the top concentration", "outline": "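NLuc from S16 cell medium (1:55) plus test compounds, 15 min, room temperature. Luminescence after Nano-Glo (1:100) addition, 5 min.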", "values": [{"smiles": "C=C1CC[C@@H](O)[C@]2(C)CC[C@H]3C(=C)C(=O)O[C@@H]3[C@@H]12", "activity, negative = inhibition": "0.218% (inactive)"}, {"smiles": "CC(C)c1cccc(C(C)C)c1NC(=O)Nc1ccc(Sc2ccc([N+](=O)[O-])cc2)cc1", "activity, negative = inhibition": "4.48% (inactive)"}, {"smiles": "OC1CCC(Nc2nc(-c3ccccc3)nc3[nH]ccc23)CC1", "note": "(centres undefined)", "activity, negative = inhibition": "-8.37% (inactive)"}, {"smiles": "CC(/C=C/C(=O)NO)=C\\[C@@H](C)C(=O)c1ccc(N(C)C)cc1", "activity, negative = inhibition": "-0.657% (inactive)"}, {"smiles": "CC[C@H](C(=O)Nc1ccccc1N1CCCC1)c1ccccc1", "activity, negative = inhibition": "-18.8% (inactive)"}, {"smiles": "CC(C)(C)C1CCN(C(=O)n2ncc(C(O)(c3ccccc3)c3ccccc3)n2)CC1", "activity, negative = inhibition": "-5.85% (inactive)"}, {"smiles": "CCOc1ccc(CCNC(=O)c2cc3sc(Cl)cc3n2C)cc1OCC", "activity, negative = inhibition": "3.95% (inactive)"}, {"smiles": "C[C@@H](NC(=O)C(=O)c1c[nH]c2ccc([N+](=O)[O-])cc12)c1ccccc1", "activity, negative = inhibition": "-5.2% (inactive)"}, {"smiles": "O=S(=O)(Nc1ccccc1N1CCCCC1)c1ccc(Cl)s1", "activity, negative = inhibition": "0% (inactive)"}, {"smiles": "CC(C)(C)OC(=O)c1ncn2c1C(C)(C)Nc1ccccc1-2", "activity, negative = inhibition": "0.726% (inactive)"}, {"smiles": "COc1cc2c(cc1O)C1(Cc3ccc4c(c3C1O)OCO4)[N+](C)([O-])CC2", "note": "(centres undefined)", "activity, negative = inhibition": "-7.8% (inactive)"}, {"smiles": "C=CS(=O)(=O)NC1CCN(C(=O)CNc2cc(I)c(Cl)cc2OC)CC1", "activity, negative = inhibition": "4.45% (inactive)"}, {"smiles": "O=S(=O)(NCc1ccccn1)c1ccc(Br)c2ccccc12", "activity, negative = inhibition": "-6.16% (inactive)"}, {"smiles": "CC(C)/C=C1\\NC(=O)C(C(C)C)n2c1nc1ccccc1c2=O", "note": "(centres undefined)", "activity, negative = inhibition": "4.81% (inactive)"}, {"smiles": "COC(=O)C[C@H]1[C@]2(C)C3=C(C)[C@H](c4ccoc4)C[C@H]3O[C@@H]2[C@H](O)C2[C@](C)(C(=O)OC)C=CC(=O)[C@@]21C", "note": "(some centres undefined)", "activity, negative = inhibition": "0.742% [at 25.7 µM] (inactive)"}, {"smiles": "CCCOc1ccc(CCc2nc3cc(-c4c(C)noc4C)ccc3n2CCN2CCOCC2)cc1", "activity, negative = inhibition": "-1.48% (inactive)"}, {"smiles": "Cn1c(CO)c(-c2ccccc2)c2cc([N+](=O)[O-])ccc21", "activity, negative = inhibition": "-6.57% (inactive)"}, {"smiles": "CC(C)=C[C@@H]1[C@H](CO[C@@H]2O[C@H](CO)[C@@H](O)[C@H](O)[C@H]2O)C1(C)C", "activity, negative = inhibition": "4.28% (inactive)"}, {"smiles": "Cc1cc(C)c2c(c1)C(N(Cc1cc(C(F)(F)F)cc(C(F)(F)F)c1)c1nnn(C)n1)CCCN2CC1CCC(C(=O)O)CC1", "note": "(centres undefined)", "activity, negative = inhibition": "-3.49% (inactive)"}, {"smiles": "CCOc1ccc(-n2c(C(C)N(Cc3cccnc3)C(=O)Cc3ccc(F)c(C(F)(F)F)c3)nc3ncccc3c2=O)cc1", "note": "(centres undefined)", "activity, negative = inhibition": "3.6% (inactive)"}, {"smiles": "COc1ccc(NC(=O)c2ccc(-c3ccc(-c4nnc(C)o4)cc3C)cc2)cc1N1CCN(C)CC1", "Potency": "1510 nM (active)"}, {"smiles": "CN1CCN(c2ccc(OC(F)(F)F)c(Nc3ncc4c(n3)-c3c(c(C(N)=O)nn3CCO)CC4)c2)CC1", "activity, negative = inhibition": "4.44% (inactive)"}, {"smiles": "CC(C)=CCC[C@](C)(O[C@@H]1O[C@H](CO[C@@H]2OC[C@@H](O)[C@H](O)[C@H]2O)[C@@H](O)[C@H](O)[C@H]1O)[C@H]1CC[C@]2(C)[C@@H]1[C@H](O)C[C@@H]1[C@@]3(C)CC[C@H](O[C@@H]4O[C@H](CO)[C@@H](O)[C@H](O)[C@H]4O)C(C)(C)[C@@H]3CC[C@]12C", "activity, negative = inhibition": "-2.96% [at 25.7 µM] (inactive)"}, {"smiles": "OC1C=C2C3CN(Cc4cc5c(cc43)OCO5)C2CC1O", "note": "(centres undefined)", "activity, negative = inhibition": "0% (inactive)"}, {"smiles": "C=C1CC(=O)C2OC2(C)CC2OC(=O)C(=C)C2C(O)C1OC(=O)/C(C)=C\\C", "note": "(centres undefined)", "activity, negative = inhibition": "-4.46% (inactive)"}, {"smiles": "CCOC(=O)c1cnn(-c2ccccc2)c1NC(=O)c1cc2nc(-c3ccco3)cc(C(F)(F)Cl)n2n1", "activity, negative = inhibition": "3.7% (inactive)"}, {"smiles": "C/C=C(\\C)C(=O)OC1C(C)C2(O)C(C=C(CO)CC3(O)C(=O)C(C)=CC32)C2C(C)(C)C12OC(C)=O", "note": "(centres undefined)", "activity, negative = inhibition": "-6.81% [at 25.7 µM] (inactive)"}, {"smiles": "C=C1C(=O)OC2C=C(C)CC/C=C(\\CO)CC(O)C12", "note": "(centres undefined)", "activity, negative = inhibition": "0.793% (inactive)"}, {"smiles": "CN1CCN(C2=Nc3ccccc3Nc3ccc(OS(=O)(=O)C(F)(F)F)cc32)CC1", "activity, negative = inhibition": "0.678% (inactive)"}, {"smiles": "C=C(C)[C@@H]1CC=C(COC(=O)NC(=O)c2ncn3c(=O)n(C)nnc23)CC1", "activity, negative = inhibition": "-27.4% (inactive)"}, {"smiles": "CCC(C)/C=C(C)/C=C/C1=CC2=C(Cl)C(=O)C(C)(OC(C)=O)C(=O)C2(O)C(OC)O1", "note": "(centres undefined)", "activity, negative = inhibition": "-6.01% [at 25.7 µM] (inactive)"}, {"smiles": "O=C(Nc1ccc(-c2ccc(Cl)c(Cl)c2)cc1)C1=C(O)c2ccccc2S(=O)(=O)N1", "activity, negative = inhibition": "-18.5% (inactive)"}, {"smiles": "O=C(NCCN1CCN(c2cccc3ccc(O)cc23)CC1)c1ccc(F)cc1", "activity, negative = inhibition": "-0.476% (inactive)"}]}, {"test_system": "not listed separately", "experiment": "Primary redox qHTS assay for identification of artifact compounds. (AID 1845223);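 also: 0% = DMSO and 100% = reference compound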", "settings": "Amplex Red/HRP redox cycling with DTT, fluorescence; series mostly up to 53.8 µM; redox activity (% of DA3003): at the top concentration", "outline": "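Redox-cycling detection via DTT (250 uM final) oxidation coupled to Amplex Red (25 uM)/HRP (250 mU/mL) in HBSS. 15 min preincubation plus 30 min after DTT, room temperature. Ex/Em 525/598 nm; 4-parameter Hill fit against DMSO and 10 uM DA3003.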", "values": [{"smiles": "C=C1CC[C@@H](O)[C@]2(C)CC[C@H]3C(=C)C(=O)O[C@@H]3[C@@H]12", "redox activity (% of DA3003)": "7.2% (inactive)"}, {"smiles": "CC(C)c1cccc(C(C)C)c1NC(=O)Nc1ccc(Sc2ccc([N+](=O)[O-])cc2)cc1", "redox activity (% of DA3003)": "-5.58% (inactive)"}, {"smiles": "OC1CCC(Nc2nc(-c3ccccc3)nc3[nH]ccc23)CC1", "note": "(centres undefined)", "redox activity (% of DA3003)": "5.29% (inactive)"}, {"smiles": "CC(/C=C/C(=O)NO)=C\\[C@@H](C)C(=O)c1ccc(N(C)C)cc1", "redox activity (% of DA3003)": "-3.45% (inactive)"}, {"smiles": "CC[C@H](C(=O)Nc1ccccc1N1CCCC1)c1ccccc1", "redox activity (% of DA3003)": "-0.281% (inactive)"}, {"smiles": "CC(C)(C)C1CCN(C(=O)n2ncc(C(O)(c3ccccc3)c3ccccc3)n2)CC1", "redox activity (% of DA3003)": "-1.45% (inactive)"}, {"smiles": "CCOc1ccc(CCNC(=O)c2cc3sc(Cl)cc3n2C)cc1OCC", "redox activity (% of DA3003)": "-6.94% (inactive)"}, {"smiles": "C[C@@H](NC(=O)C(=O)c1c[nH]c2ccc([N+](=O)[O-])cc12)c1ccccc1", "redox activity (% of DA3003)": "-1.06% (inactive)"}, {"smiles": "C#CCNCc1cc2cc(OCc3ccccc3)ccc2[nH]1", "redox activity (% of DA3003)": "-3.83% (inactive)"}, {"smiles": "O=S(=O)(Nc1ccccc1N1CCCCC1)c1ccc(Cl)s1", "redox activity (% of DA3003)": "-4.22% (inactive)"}, {"smiles": "CC(C)(C)OC(=O)c1ncn2c1C(C)(C)Nc1ccccc1-2", "redox activity (% of DA3003)": "-2% (inactive)"}, {"smiles": "C=CS(=O)(=O)NC1CCN(C(=O)CNc2cc(I)c(Cl)cc2OC)CC1", "redox activity (% of DA3003)": "-6.63% (inactive)"}, {"smiles": "O=S(=O)(NCc1ccccn1)c1ccc(Br)c2ccccc12", "redox activity (% of DA3003)": "-0.394% (inactive)"}, {"smiles": "CC(C)/C=C1\\NC(=O)C(C(C)C)n2c1nc1ccccc1c2=O", "note": "(centres undefined)", "redox activity (% of DA3003)": "-14% (inactive)"}, {"smiles": "CCN(CC)C(=O)C(c1ccccc1)N1CCN(c2ccc(NC(=O)c3ccccc3-c3cccnc3)cc2F)CC1", "note": "(centres undefined)", "redox activity (% of DA3003)": "17.2% (inactive)"}, {"smiles": "COc1cc2ncnc(Nc3ccc(F)c(Cl)c3)c2cc1O", "redox activity (% of DA3003)": "-3.54% (inactive)"}, {"smiles": "COC(=O)C[C@H]1[C@]2(C)C3=C(C)[C@H](c4ccoc4)C[C@H]3O[C@@H]2[C@H](O)C2[C@](C)(C(=O)OC)C=CC(=O)[C@@]21C", "note": "(some centres undefined)", "redox activity (% of DA3003)": "18.5% [at 25.6 µM] (inactive)"}, {"smiles": "Cn1c(CO)c(-c2ccccc2)c2cc([N+](=O)[O-])ccc21", "redox activity (% of DA3003)": "-1.5% (inactive)"}, {"smiles": "CC(C)=C[C@@H]1[C@H](CO[C@@H]2O[C@H](CO)[C@@H](O)[C@H](O)[C@H]2O)C1(C)C", "redox activity (% of DA3003)": "8.91% (inactive)"}, {"smiles": "Cc1cc(C)c2c(c1)C(N(Cc1cc(C(F)(F)F)cc(C(F)(F)F)c1)c1nnn(C)n1)CCCN2CC1CCC(C(=O)O)CC1", "note": "(centres undefined)", "redox activity (% of DA3003)": "8.75% (inactive)"}, {"smiles": "CCOc1ccc(-n2c(C(C)N(Cc3cccnc3)C(=O)Cc3ccc(F)c(C(F)(F)F)c3)nc3ncccc3c2=O)cc1", "note": "(centres undefined)", "redox activity (% of DA3003)": "0.293% (inactive)"}, {"smiles": "OC1C=C2C3CN(Cc4cc5c(cc43)OCO5)C2CC1O", "note": "(centres undefined)", "redox activity (% of DA3003)": "-11.3% (inactive)"}, {"smiles": "C=C1CC(=O)C2OC2(C)CC2OC(=O)C(=C)C2C(O)C1OC(=O)/C(C)=C\\C", "note": "(centres undefined)", "redox activity (% of DA3003)": "-2.1% (inactive)"}, {"smiles": "CCOC(=O)c1cnn(-c2ccccc2)c1NC(=O)c1cc2nc(-c3ccco3)cc(C(F)(F)Cl)n2n1", "redox activity (% of DA3003)": "-7.17% (inactive)"}, {"smiles": "C=C1C(=O)OC2C=C(C)CC/C=C(\\CO)CC(O)C12", "note": "(centres undefined)", "redox activity (% of DA3003)": "9.49% (inactive)"}, {"smiles": "CN1CCN(C2=Nc3ccccc3Nc3ccc(OS(=O)(=O)C(F)(F)F)cc32)CC1", "redox activity (% of DA3003)": "6.42% (inactive)"}, {"smiles": "C=C(C)[C@@H]1CC=C(COC(=O)NC(=O)c2ncn3c(=O)n(C)nnc23)CC1", "redox activity (% of DA3003)": "-2.02% (inactive)"}, {"smiles": "CCC(C)/C=C(C)/C=C/C1=CC2=C(Cl)C(=O)C(C)(OC(C)=O)C(=O)C2(O)C(OC)O1", "note": "(centres undefined)", "redox activity (% of DA3003)": "17.9% [at 25.6 µM] (inactive)"}, {"smiles": "O=C(Nc1ccc(-c2ccc(Cl)c(Cl)c2)cc1)C1=C(O)c2ccccc2S(=O)(=O)N1", "redox activity (% of DA3003)": "9.54% (inactive)"}, {"smiles": "C[C@@H]1CC[C@@]23CC[C@]4(C)[C@@](C=CC5[C@@]6(C)CC[C@H](O)C(C)(C)C6CC[C@]54C)(OC2=O)C3[C@H]1C", "note": "(some centres undefined)", "redox activity (% of DA3003)": "16.1% [at 25.6 µM] (inactive)"}, {"smiles": "O=C(NCCN1CCN(c2cccc3ccc(O)cc23)CC1)c1ccc(F)cc1", "redox activity (% of DA3003)": "15.4% (inactive)"}]}]}
